Measured values from PubChem BioAssay (NCI).
About 83,000 compounds went through this panel and 20% of them were active in at least one assay; those are over-represented in the sample as a whole.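 The test compound was applied at a single concentration to cells in 96-well plates for 48 hours, and percent growth was recorded.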 Values without a mark were called inactive. Activity calls are given as the source filed them.

What follows are compounds tested on NCI-H322M lung (assay: NCI-60 one-dose screen, 48 h (100 = growth as untreated, 0 = no growth, -100 = all killed)). Details: 10 µM unless noted.
Protocol: Growth inhibition of the NCI-H322M human Non-Small Cell Lung tumor cell line is measured as a screen for anti-cancer activity. Cells are grown in 96 well plates and exposed to the test compound for 48 hours. Compounds are tested at a single concentration, which is 10^-5 M for most compounds. The reported endpoint is percent growth (GI% or GIPRCNT), where numbers from 0 - 100% represent growth inhibition, and numbers from -100% - 0 represent cell death. For example, a value of 40 represents 60% growth inhibition. A value of 0 means no net growth occurred over the course of the experiment. A value of -40 indicates 40% of cells at the beginning of the experiment died by the end of the experiment. A value of -100 means all cells are dead at the end of the experiment.
NCI-60 Human Tumor Cell Lines Screen was performed using the standard one-dose NCI protocol, which is described in more detail at https://dtp.cancer.gov/discovery_development/nci-60/default.htm.
Compounds with GIPRCNT values below 10 were considered active. Activity score was based on GIPRCNT using the following formula: […]
Score is 0 for GIPRCNT values of 100 or above, 50 for GIPRCNT values of 0, and 100 for GIPRCNT values of -100.
Work on `O=C1OC(c2ccc(-c3ccccc3)cc2)=C/C1=C/C=C/c1ccccc1` yielded a growth of 92.5%.
`COC(=O)Nc1nc2ccc(Sc3ccccc3)cc2[nH]1` was tested, and the growth was 55.4%.
`COc1cc(C(=O)N2CCN(C(=O)c3cc(OC)c(OCc4ccccc4)cc3N)CC2)c(N)cc1OCc1ccccc1` gave a growth of 99.3%.
`C/C(=N/O)c1ccc(NC(=O)Cn2nc(-c3ccc(Cl)cc3)nc2N)cc1` was tested, and the growth was 92.4%.
`Cc1cc(SCc2ccc(Cl)cc2Cl)nc(SCc2ccc(Cl)cc2Cl)n1` gave a growth of 96.5%.
Compound `Cn1cnc([N+](=O)[O-])c1N1c2ccncc2Sc2ccncc21` has a growth of 110%.
`CC(=O)N1N=C(CCC(=O)c2nc3ccc([N+](=O)[O-])cc3[nH]2)OC1c1ccc(O)cc1` (stereo not given) was tested, and the growth was 99%.
For `O=S1(=O)N(CCNc2nccc(-c3c(-c4cccc(O)c4)nc4sccn34)n2)CCN1Cc1ccccc1`, the growth was 101%.
For `O=[N+]([O-])c1ccccc1NC1c2ccccc2Oc2ccccc21`, the growth was 74.6%.
For `CC1CCc2cc(F)cc3c(=O)c(C(=O)O)cn1c23` (stereo not given), the growth was 116%.
Work on `COc1ccc(NC(=O)Nc2ccc(-c3ccc(OC)c(OC)c3)nc2C)cc1` yielded a growth of 87%.
`Cc1c(F)cccc1NC(=O)c1sc2nc3c(cc2c1N)CCCCC3` showed a growth of 85.8%.
`CCCCOc1c(N)cc(Cl)cc1C(=O)OCCN(CC)CC` gave a growth of 86%.
Compound `Nc1nc(-c2cc3c(cc2Cl)NC(=O)/C3=C/c2ccc(Cl)cc2)cs1` has a growth of 59.7%.
With `CCCCOc1nc2ccc(Cl)cc2cc1/C=C/C(=O)/C=C/c1ccc(OC)cc1` the growth was 95.6%.
`COc1ccccc1S(=O)(=O)Nc1ccc2c3c(cc(-c4ccoc4)nc13)C(=O)N2C` showed a growth of 76.2%.
With `COc1ccc(CNc2nc3ccccc3c3c(=O)c4ccccc4sc23)cc1OC` the growth was 80.6%.
`S=c1n(CNc2ccc(Cl)nn2)nc(-c2cc(Cl)cc(Cl)c2Cl)n1/N=C/c1ccc(Cl)cc1` showed a growth of 74.9%.
`CCOC(=O)c1noc2c1CCc1c-2cn(Cc2ccc(OC)cc2)c1-c1cc(OC)c(OC)c(OC)c1` was tested, and the growth was 52.2%.
`Cc1ccc(-c2cc(-c3nnc(SCC(=O)c4ccccc4)o3)c3ccccc3n2)cc1` showed a growth of 90.3%.
`COc1ccc(-c2cc3ccc(N(C)C)cc3nc2N)c(F)c1` showed a growth of 66.9%.
Compound `COc1ccc2c(c1)nnn1c3ncccc3c(N=O)c21` has a growth of 31%.
`O=C(Nc1ccc(-n2cc(-c3ccncc3)c(-c3ccc(O)c(Cl)c3)n2)cc1)Nc1cc(C(F)(F)F)cc(C(F)(F)F)c1` gave a growth of 51.5%.
Work on `Nc1ncnc2c1ncn2C1OC(COC(c2ccccc2)(c2ccccc2)c2ccccc2)C(O)C1O` (stereo not given) yielded a growth of 96.5%.
Compound `COc1ccccc1S(=O)(=O)Nc1ccc2c3c(cc(-c4cnn(C5CC5)c4)nc13)C(=O)N2C` has a growth of 70.7%.
With `O=C(/C=C/c1ccccc1)Oc1ccc(/C=C/c2cc(OC(=O)/C=C/c3ccccc3)cc(OC(=O)/C=C/c3ccccc3)c2)cc1` the growth was 90.6%.
For `COc1ccc(C(=O)NC(=O)Nc2ccc3c(c2)NC(=O)/C3=C\c2[nH]c(C)c(CCC(=O)O)c2C)c(F)c1`, the growth was 50.7%.
`CCOc1ccccc1C(=O)N1CCN(c2cc(Cl)cc(Cl)c2)CC1` was tested, and the growth was 35%.
Work on `CNCCCOc1c(Br)cc(CCNC(=O)/C(Cc2ccc(OC)c(Br)c2)=N/O)cc1Br` yielded a growth of 70.3%.
With `CC(C)NCC(O)COc1ccc(CC(N)=O)cc1` (stereo not given) the growth was 100%.
With `COc1ccc(C[C@H](N)C(=O)N[C@@H]2[C@@H](CO)OC(n3cnc4c(N(C)C)ncnc43)[C@@H]2O)cc1` (stereo not given in full) the growth was -65.2% (active).
In the case of `O=c1cc(Cl)[nH]c(=O)[nH]1`, the growth is reported as 98.9%.
`C=C1C(=O)O[C@H]2[C@H]1CC/C(COC(=O)c1ccccc1)=C\CC[C@@]1(C)O[C@@H]21` showed a growth of 59.3%.
`CCCc1nn2c(CCC(=O)c3nc4ccc([N+](=O)[O-])cc4[nH]3)nnc2s1` gave a growth of 97.9%.
Work on `Cc1ccc2c(c1)Nc1ccc(C)cc1C2(C)C` yielded a growth of 114%.
Compound `COc1ccc(-c2coc3c(CO)c(O)ccc3c2=O)cc1` has a growth of 52.9%.
`CSc1ccc(C(=O)C[n+]2cccc(C)c2)cc1` was tested, and the growth was 102%.
With `CC(C)C1(C(C)C)NC(=O)NC1=O` the growth was 119%.
`COc1ccc(N)c(S)c1` showed a growth of 106%.
Work on `Nc1ncc(-c2ccc3ncnc(Nc4cncc(Cl)c4)c3c2)cn1` yielded a growth of 29.8%.
